Hits are enriched below; roughly 3.9% of the tested compounds scored in any of these assays.
Casp6 inh = caspase-6 (human) enzyme inhibition; AID 686996; inhibition, % at 12.5 µM; purified caspase-6, Z-VEID-R110 cleavage fluorescence; 0.53% of 350,000 active;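 active = mean inhibition across replicates at least about 35%, with every replicate also reaching that limit, limit read from the data; inconclusive = only one of the two criteria met; inactive = neither criterion met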;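 note: 0% = median of neutral control wells and 100% = no fluorescence left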
CDK5 inh = CDK5/p35 (human) kinase inhibition; inhibition, % at 10 µM; 0.01% of 330,000 active; Q00535+Q15078; AID 488839; Recombinant CDK5/p35, ADP-Glo luminescence, 60 min;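 active = highest replicate inhibition of at least 50% and at least 75% of replicates reaching 50%; inconclusive = only one of the two criteria met; inactive = both criteria failed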;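 note: plate controls were DMSO neutral control for no effect and GW8510 at 10 µM for full effect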
Target sequence (Q00535 whole entry, looked up): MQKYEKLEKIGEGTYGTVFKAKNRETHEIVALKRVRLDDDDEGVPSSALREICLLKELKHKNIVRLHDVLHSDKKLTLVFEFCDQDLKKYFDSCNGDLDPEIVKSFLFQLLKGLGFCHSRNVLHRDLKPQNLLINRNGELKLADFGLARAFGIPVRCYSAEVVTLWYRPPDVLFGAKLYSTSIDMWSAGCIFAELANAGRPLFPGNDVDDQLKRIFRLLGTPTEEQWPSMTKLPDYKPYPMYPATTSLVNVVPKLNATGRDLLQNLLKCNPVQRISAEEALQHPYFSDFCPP
Target sequence (Q15078 whole entry, looked up): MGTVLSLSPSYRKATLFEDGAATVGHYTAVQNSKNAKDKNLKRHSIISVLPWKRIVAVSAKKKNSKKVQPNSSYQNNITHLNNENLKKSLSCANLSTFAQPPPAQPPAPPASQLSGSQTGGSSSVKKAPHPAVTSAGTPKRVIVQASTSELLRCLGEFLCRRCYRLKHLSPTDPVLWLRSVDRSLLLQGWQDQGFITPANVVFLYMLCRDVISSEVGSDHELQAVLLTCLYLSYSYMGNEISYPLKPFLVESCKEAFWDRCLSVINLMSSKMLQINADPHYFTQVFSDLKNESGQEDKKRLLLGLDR
Glyco luc inh = N-linked glycosylation inhibition. D54 ERlucT glycosylation luciferase reporter, 24 h; percent of 100 nM tunicamycin response. reporter increase, % at 12.5 µM. 0.23% of 360,000 active. AID 588692;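 active = mean luciferase reporter signal, scaled so untreated is 0 and the glycosylation-blocking control 100, at or above a set limit in every replicate; inconclusive = mean reaches the limit but not every replicate does; inactive = mean below the limit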;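 note: luciferase carries N-glycosylation sites so blocking glycosylation raises the light; 0% = median of neutral control wells and 100% = median of 100 nM tunicamycin wells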
SUMO Mot1 rescue = blocks SUMOylation pathway, rescuing yeast Mot1-301 growth; S. cerevisiae Mot1-301 growth rescue, ATP luminescence, 38.5C; percent above DMSO median, 100 means doubled; growth rescue, % at 18.8 µM; 1% of 320,000 active;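 active = every valid replicate shows activation above 250% relative to neutral control wells; inactive = the rest, any valid replicate at or below 250%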;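 note: OY570 slx delta 5 strain wells were the positive control but not used for scaling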
NSD2 inh = inhibitors of human histone methyltransferase NSD2 | O96028 | NSD2 peptide methylation, AlphaScreen, 120 min | inhibition, % at 12.5 µM | 0.54% of 310,000 active; in the data active = inhibition above about 50%
ALR inh = blocks human ALR sulfhydryl oxidase activity; P55789; AID 485317; purified ALR, DTT oxidation, H2O2 HRP-luminol luminescence; inhibition, % (no concentration beside the values); 3.8% of 290,000 active;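 active = mean replicate inhibition above about 79%, with every replicate also reaching it, limit read from the data; inconclusive = only one of the two criteria met; inactive = mean below limit and not every replicate reaching it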
The depositor's hits bear a star; ? = inconclusive; . = no result given.

SMILES | Casp6 inh | CDK5 inh | Glyco luc inh | SUMO Mot1 rescue | NSD2 inh | ALR inh
CC(C)c1ccc(C2c3[nH]c4ccccc4c3C[C@H]3C(=O)N(c4ccccc4C(=O)N4CCC[C@H]4C(=O)O)C(=O)N23)cc1 (stereo partly specified) | 3.7 | -4.7 | 0.2 | -17.6 | . | 98.1*
CC(C)C1N=C(c2ccc3c(c2)OCO3)CC(c2ccccc2O)N1 (stereo unspecified) | . | -1.6 | 37.3* | 0.3 | -0.6 | 19.9
O=C(O)c1ccccc1NS(=O)(=O)c1ccc(NN=Cc2ccccc2F)c([N+](=O)[O-])c1 | 41.1* | -1.3 | 2.8 | 41.0 | 2.9 | 11.0
COc1ccc(CN(C)C(=O)C23CC4CC(CC(C4)C2)C3)c(OC)c1 | 26.8 | 0.5 | -0.5 | 328.4* | -0.4 | .
CN1C(=O)c2cc(NC(=O)C3CCCCC3)ccc2OC[C@@H]2O[C@H](CC(=O)NCC3CCCCC3)CC[C@H]21 | 2.5 | . | . | . | . | .
O=C(CCCn1c(SCC(=O)NC2CCCCC2)nc2ccccc2c1=O)NCC1CCCO1 (stereo unspecified) | . | 0.7 | 2.6 | 5.4 | 0.0 | -1.1
O=c1oc2cc(O)ccc2cc1-c1ccccc1 | -0.2 | 5.1 | 5.5 | -5.2 | -24.9 | 90.7*
Cc1nn(-c2ccccc2)c(C)c1/C=N/n1c(-c2ccccc2Br)n[nH]c1=S | 8.4 | 2.0 | -0.2 | 3.0 | 10.8 | 96.2*
O=C(Nc1cccc(-c2ccc(N3CCCCC3)nn2)c1)C(F)(F)F | 4.1 | -1.7 | -23.9 | 75.2 | -2.2 | 91.6*
O=C(O)c1ccc(N/N=C2/CCCc3ccccc32)cc1 | 4.0 | -1.4 | 0.3 | -0.1 | 26.7 | 97.9*
CN(C)CCCNC(=O)C[C@H]1C=C[C@@H](NS(=O)(=O)c2ccccc2)[C@H](CO)O1 | 3.6 | . | . | . | . | .
CO[C@@H]1CC[C@H]2CCN(C)C(=O)[C@H](C)N(C)C(=O)c3cc(C#N)ccc3OC[C@@H]1O2 | -1.1 | . | . | . | . | .
CC1N(C)c2cc(NC(=O)c3ccco3)c(P(=O)(Nc3ccc([N+](=O)[O-])cc3)N3CCOCC3)cc2C1(C)C (stereo unspecified) | 2.5 | -1.4 | -7.1 | 10.8 | 3.0 | -33.9
O=C1NNC(c2ccccc2)=N/C1=C\c1ccccc1Cl | 30.0 | -3.9 | 6.9 | . | 93.1* | .
Oc1ccc(NCc2ccc(OCc3ccccc3)cc2)cc1 | . | 0.1 | 16.4 | -32.1 | 0.0 | 48.7
C[C@@H]1CN([C@H](C)CO)C(=O)c2cc(NC(=O)CCCCCC(=O)Nc3ccccc3N)ccc2O[C@H]1CN(C)S(=O)(=O)c1ccc(F)cc1 | -1.3 | . | . | . | . | .
C[C@H](NC(=O)C[C@@H]1C=C[C@H](NC(=O)c2cccnc2)[C@H](CO)O1)c1ccccc1 | -1.5 | . | . | . | . | .
CCC1(c2ccccc2)ON(c2c(Br)cccc2Br)C1=O (stereo unspecified) | -0.6 | -0.7 | 3.2 | 717.6* | . | -2.3
O=C(NC1CCCCC1)N1CC(=O)N2[C@H](CO)[C@@H](c3ccc(/C=C/c4ccccc4)cc3)[C@@H]2C1 | 4.5 | . | . | . | . | .
C[C@H](CO)N1C[C@H](C)[C@H](CN(C)S(C)(=O)=O)Oc2ncc(-c3ccccc3)cc2C1=O | 1.7 | . | . | . | . | .
S=C1NC2(CCCCCC2)NN1c1ccccc1 | -1.7 | . | . | . | 0.7 | .
CCc1c(C)sc(NC(=O)c2ccco2)c1C(=O)N1CCCCC1 | . | -2.8 | 0.0 | -16.0 | 0.4 | 80.7*
CCOC(=O)[C@H]1[C@H]2COc3ccc(Cl)cc3[C@@H]2N2C(=O)CN(Cc3ccc(C)cc3)C(=O)[C@@]12C | 39.7* | 1.3 | -2.0 | 15.9 | . | 7.4
Cc1ccc(NC(=O)C2CCCCC2)cc1C | -2.1 | 0.8 | 5.1 | 2.8 | . | .
COc1ccc(NC(=O)Nc2cccc3c2O[C@H](CN(C)C(=O)Nc2ccccc2)[C@H](C)CN([C@H](C)CO)C3=O)cc1 | 0.4 | . | . | . | . | .
SMILES | Casp6 inh | CDK5 inh | Glyco luc inh | SUMO Mot1 rescue | NSD2 inh | ALR inh
CO[C@H]1CN(C)C(=O)c2cc(NC(C)=O)ccc2OC[C@H](C)N(S(=O)(=O)c2cn(C)cn2)C[C@H]1C | 35.8* | . | . | . | . | .
CCCN1[C@@H]2Cn3c(ccc(-c4ccncc4)c3=O)[C@H]1[C@@H](C(=O)NCCc1cn(C)cn1)[C@@H]2CO | -0.8 | . | . | . | . | .
CC(NCc1ccc(N(C)C)cc1)C1CC2CCC1C2 (stereo unspecified) | . | 0.1 | -0.2 | 7.9 | 4.0 | 98.1*
COc1nc(NCC(C)C)nc(Oc2ccc(=O)n(-c3ccccc3)n2)n1 | -0.9 | -2.0 | 1.4 | 12.9 | . | 78.5*
O=C(Nc1ccc2c(c1)[C@H]1C[C@H](CC(=O)N3CCOCC3)O[C@H](CO)[C@H]1O2)NC1CCCC1 | -0.3 | . | . | . | . | .
Nc1cc(=O)nc(SCC(=O)N2CCN(c3ccccc3)CC2)n1-c1ccccc1 | 2.7 | -1.9 | 0.9 | -1.5 | 0.1 | 50.9
CN1C(=O)c2cc(NC(=O)c3cccs3)ccc2OC[C@H]2O[C@@H](CC(=O)Nc3ccc4c(c3)COC4)CC[C@@H]21 | -3.3 | . | . | . | . | .
COc1ccc(C2=CSC3=NCCN23)cc1OC | 0.6 | 1.9 | 0.6 | 65.5 | -1.0 | 95.9*
CCCCN(C=O)c1c(CC)nc2ccc(C(=O)NCCc3c[nH]c4ccccc34)cn12 | -0.4 | . | 4.3 | . | 2.1 | .
CN(C)c1cccc2c(C=C(C#N)C#N)ccc(N(C)C)c12 | -6.7 | 2.6 | 9.9 | -4.7 | 24.5 | 53.2
O=C(Nc1ccc(F)cc1)N1CCCCN2[C@H](C1)[C@H](c1ccc(C#Cc3ccccc3)cc1)[C@@H]2CO | -1.9 | . | . | . | . | .
Nc1ccc2nc(-c3cccs3)[nH]c2c1 | -1.0 | -1.4 | -3.9 | 11.5 | 0.1 | 98.9*
COc1ccccc1-c1cn(CC[C@H]2CC[C@@H](NC(=O)C3CCCC3)[C@@H](CO)O2)nn1 | 3.8 | . | . | . | . | .
COc1ccc2nc(-c3ccc(N)cc3)[nH]c2c1 | . | 3.8 | -1.9 | -10.5 | -2.4 | 99.2*
CCCN(C)C[C@H]1OCCCC[C@H](C)Oc2ccc(NS(=O)(=O)c3ccc(C)cc3)cc2C(=O)N([C@@H](C)CO)C[C@@H]1C | -4.1 | . | . | . | . | .
O=C1CNC[C@@H]2[C@@H](c3ccc(C4=CCCC4)cc3)[C@H](CO)N12 | 0.6 | . | . | . | . | .
COc1ccc(CCNC(=O)COc2ccc([N+](=O)[O-])cc2)cc1 | 4.4 | 1.6 | -1.6 | -17.2 | 0.8 | 1.4
CC1CCCC(NC(=O)COC(=O)c2ccc([N+](=O)[O-])o2)C1C (stereo unspecified) | -0.1 | 1.3 | 1.0 | 8.0 | -2.6 | -14.5

Screening data deposited in PubChem BioAssay by Broad Institute.
